Source: PubChem BioAssay AID686996 (Broad Institute, 2013)
Hit rate of the full screen: of about 350,000 compounds, about 1,900 (0.54%) were called active. Many of the other results were omitted from the sample, so actives are more common in it than they were. A number with no mark means an inactive call.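 How the source made its calls: active means mean inhibition across replicates at least about 35%, with every replicate also reaching that limit (limit read from the data); inconclusive means only one of the two criteria met; inactive means neither criterion met.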

biological target: Caspase-6 (Homo sapiens) (UniProt P55212); test: inhibition of CASP6 peptide cleavage – biochemical, VEID-R110 fluorescence, single point, set 2, primary screen (AID 686996); settings: purified caspase-6, Z-VEID-R110 cleavage fluorescence; at 12.5 µM; stronger effect = higher value;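 further: 0% = median of neutral control wells and 100% = no fluorescence left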
Sequence (P55212 24-179 limits assumed): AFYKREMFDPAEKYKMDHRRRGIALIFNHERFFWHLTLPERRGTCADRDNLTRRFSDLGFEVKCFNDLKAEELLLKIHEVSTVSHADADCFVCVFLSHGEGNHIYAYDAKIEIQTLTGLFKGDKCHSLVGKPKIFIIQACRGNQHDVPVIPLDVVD
Sequence (P55212 194-293 limits assumed): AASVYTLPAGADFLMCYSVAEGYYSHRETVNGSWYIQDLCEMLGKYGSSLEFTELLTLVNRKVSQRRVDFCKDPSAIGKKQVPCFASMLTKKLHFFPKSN

With O=C1OC(/C=C/c2ccccc2)=NC/1=C/c1ccco1 the inhibition was 38.7% (active).
COc1cc(NC(=O)COC(=O)c2ccc([N+](=O)[O-])s2)cc(OC)c1OC was tested, and the inhibition was 87.1% (active).
With COc1ccc(Cl)cc1NC(=O)CCS(=O)(=O)c1ccc(Br)cc1 the inhibition was 87.9% (active).
With O=C(CCS(=O)(=O)c1ccc(Br)cc1)NCCc1ccc(Cl)cc1 the inhibition was 49% (active).
CNS(=O)(=O)c1cccc(C(=O)OCC(=O)N2c3ccccc3NC(=O)C2(C)C)c1 was tested, and the inhibition was 35.9% (active).
With O=C(Nc1ccc2c(c1)OCCO2)C1CCCC1 the inhibition was 35.2% (active).
With CS(=O)(=O)c1ccc2c(c1)SC1=NC(=O)/C(=C/c3ccco3)C(=N)N12 the inhibition was 56.4% (active).
For Cc1ccccc1NC(=O)CN1C(=O)N/C(=C\c2cccn2-c2cccc(C(=O)O)c2)C1=O, the inhibition was 63.2% (active).
With O=C(Nc1cccc(F)c1)c1coc(=O)c(Br)c1 the inhibition was 51.7% (active).
For CCC(C)CN1C(=O)CN(S(C)(=O)=O)CC1(C)C(=O)Nc1ccc2c(c1)OCCO2 (stereo not drawn), the inhibition was 39.7% (active).
In the case of CCOC(=O)c1ccc(Nc2cc3ccccc3c(=O)[nH]2)cc1, the inhibition was 87.8% (active).
For Cc1ccc(CNC(=O)C2CCN(S(=O)(=O)c3ccc4nc5c(c(C(=O)O)c4c3)CC(C)CC5)CC2)cc1 (stereo not drawn), the inhibition was 62.6% (active).
For O=C(O)c1cc(S(=O)(=O)Nc2ccc3cn[nH]c3c2)ccc1Br, the inhibition was 43.4% (active).

First: C[C@H]1CN([C@@H](C)CO)C(=O)c2cc(-c3ccncc3)cnc2O[C@@H]1CN(C)C(=O)c1cccc(F)c1
Second: Cc1ccc(-c2cnc3c(c2)C(=O)N([C@H](C)CO)C[C@@H](C)[C@@H](CN(C)C(=O)CN(C)C)O3)cc1
The inhibition of the first is higher: 1.35% for the first, -0.686% for the second.

First: Cc1noc(C)c1NC(=O)N(C)C[C@H]1Oc2ccc(N(C)C)cc2CC(=O)N([C@H](C)CO)C[C@H]1C
Second: Cc1noc(C)c1NC(=O)N(C)C[C@@H]1Oc2ccc(NS(C)(=O)=O)cc2C(=O)N([C@@H](C)CO)C[C@@H]1C
The inhibition of the first is lower: -3.82% for the first, 3.77% for the second.

First: O=C(C[C@H]1CC[C@@H](NC(=O)Nc2ccc(F)cc2)[C@H](CO)O1)NCc1cccc(F)c1
Second: O=C(Nc1ccc(F)cc1)N[C@@H]1CC[C@H](CC(=O)N2CCCCC2)O[C@H]1CO
The inhibition of the first is lower: -1.29% for the first, 1.55% for the second.

First: O=C(OCC(=O)N1CCN(c2ccccc2)CC1)c1ccc([N+](=O)[O-])s1
Second: COc1ccc(C(=O)COC(=O)c2ccc([N+](=O)[O-])s2)cc1OC
The inhibition of the first is higher: 22% for the first, 0.899% for the second.

Going from O=C(C[C@H]1CC[C@H]2NC[C@@H](O)COC[C@@H]2O1)NCCN1CCCC1 to O=C(C[C@@H]1CC[C@H]2[C@@H](COC[C@H](O)CN2C(=O)Nc2ccccc2)O1)NCCc1ccncc1, the inhibition rises from -1.22% to 2.19%.

First: Cc1ccc(S(=O)(=O)CCC(=O)OCC(=O)NCCc2ccc(S(N)(=O)=O)cc2)cc1
Second: CCOc1ccc(OCC)c(NC(=O)CCS(=O)(=O)c2ccc(C)cc2)c1
The inhibition of the first is higher: 1.6% for the first, 0.288% for the second.

Going from COc1ccc(Cl)cc1NC(=O)CCS(=O)(=O)c1cc2c(cc1C)NC(=O)CO2 to COc1ccc(S(=O)(=O)Nc2ccc3cn[nH]c3c2)cc1[N+](=O)[O-], the inhibition rises from 0.689% to 9.88%.

Going from O=C(Cc1ccc(Br)cc1)NCCc1ccccc1 to Cc1ccccc1NC(=O)CSC(=O)c1ccccc1, the inhibition rises from 0.216% to 1.82%.

Compared with CC(C)NC(=O)N(C)C[C@@H]1Oc2ccc(NS(=O)(=O)c3cn(C)cn3)cc2C(=O)N([C@@H](C)CO)C[C@@H]1C, C[C@@H]1CCCCO[C@H](CN(C)C(=O)Cc2ccccc2)[C@H](C)CN([C@H](C)CO)C(=O)c2cc(NS(=O)(=O)c3cn(C)cn3)ccc2O1 is lower in inhibition: 0.64% for the first, -3.5% for the second.

Going from C[C@@H]1CCCCO[C@H](CN(C)S(=O)(=O)c2cccs2)[C@@H](C)CN([C@@H](C)CO)C(=O)c2cc(NC(=O)Nc3ccc4c(c3)OCO4)ccc2O1 to C[C@H](CO)N1C[C@H](C)[C@@H](CN(C)C(=O)Nc2ccc3c(c2)OCO3)OCCCC[C@H](C)Oc2ccc(NS(=O)(=O)c3cn(C)cn3)cc2C1=O, the inhibition falls from 0.247% to -1.24%.

First: C[C@H](NC(=O)C[C@@H]1C[C@@H]2c3cc(NC(=O)Nc4ccc(C(F)(F)F)cc4)ccc3O[C@@H]2[C@H](CO)O1)c1ccccc1
Second: C[C@@H]1CCCCO[C@@H](CN(C)C(=O)Nc2ccc(C(F)(F)F)cc2)[C@H](C)CN([C@H](C)CO)C(=O)c2cc(NC(=O)c3ccccc3)ccc2O1
The inhibition of the first is lower: -2.54% for the first, -0.72% for the second.

First: O=C(NC[C@@H]1N[C@@H](CO)[C@H]1c1ccc(-c2cccnc2)cc1)c1cccc(F)c1
Second: O=C(Nc1cccc(F)c1)c1cc(-c2ccco2)nc2ccccc12
The inhibition of the first is higher: 0.599% for the first, -7.91% for the second.

First: Cc1cc(C(=O)OCC(=O)N2c3ccccc3NC(=O)C2(C)C)c(C)n1-c1ccccc1
Second: CCNc1ccc(C(=O)OCC(=O)N2c3ccccc3NC(=O)C2(C)C)cc1[N+](=O)[O-]
The inhibition of the first is higher: -1.9% for the first, -5.89% for the second.

Going from O=C(Nc1ccc2c(c1)OCO2)C1CC1(Cl)Cl (stereo not drawn) to O=C(Nc1ccc2c(c1)OCCO2)c1ccoc1, the inhibition rises from -1.32% to 0.545%.

Going from COC(=O)C[C@@H]1CC[C@@H]2[C@@H](COc3ccc(NC(=O)C4CCOCC4)cc3C(=O)N2C)O1 to O=C(NCC[C@H]1CC[C@H](NS(=O)(=O)c2cccc(F)c2)[C@H](CO)O1)C1CCCCC1, the inhibition rises from -2.32% to -1.12%.

First: C/C=C/c1ccc([C@@H]2[C@H](CO)N(S(=O)(=O)Cc3ccccc3)C23CN(C(=O)C2CCOCC2)C3)cc1
Second: CC(=O)N1CC2(C1)[C@H](c1ccccc1)[C@@H](CO)N2C(=O)Cc1ccccc1
The inhibition of the first is higher: 0.958% for the first, 0.826% for the second.

First: CO[C@@H]1CN(C)C(=O)c2ccc(NS(=O)(=O)c3cccc(C)c3)cc2OC[C@@H](C)NC[C@H]1C
Second: COc1ccc(CN(C)C[C@H]2OCCCC[C@@H](C)Oc3ccc(NS(C)(=O)=O)cc3C(=O)N([C@@H](C)CO)C[C@H]2C)cc1
The inhibition of the first is higher: -0.731% for the first, -2.66% for the second.

Compared with CCC(=O)N1[C@H](C(=O)NC2CCC2)[C@@H](CO)[C@@H]2Cn3c(cccc3=O)[C@@H]21, CCCNC(=O)[C@@H]1[C@@H](CO)[C@@H]2Cn3c(ccc(-c4ccccc4F)c3=O)[C@H]1N2CC1CC1 is higher in inhibition: 0.371% for the first, 0.74% for the second.

Going from COc1ccc2c3c(n(C)c2c1)[C@H](CO)N(CC1CCCCC1)CC31CCN(Cc2nccs2)CC1 to COc1ccc2c3c(n(C)c2c1)[C@@H](CO)N(C)CC31CN(CC2CC2)C1, the inhibition falls from -2.93% to -5.67%.

Going from Cc1ccc(S(=O)(=O)Nc2ccc3c(c2)C(=O)N([C@@H](C)CO)C[C@@H](C)[C@H](CN(C)Cc2ccc(Cl)c(Cl)c2)OCCCC[C@@H](C)O3)cc1 to COc1ccc(NC(=O)N(C)C[C@H]2OCCCC[C@H](C)Oc3ccc(NS(C)(=O)=O)cc3C(=O)N([C@H](C)CO)C[C@@H]2C)cc1, the inhibition falls from -0.785% to -0.91%.

Compared with O=C(C[C@@H]1CC[C@@H](NS(=O)(=O)c2ccc(F)cc2)[C@@H](CO)O1)NCCc1ccncc1, COc1ccc(NC(=O)N[C@H]2CC[C@@H](CCNS(=O)(=O)c3cccc(Cl)c3)O[C@H]2CO)cc1 is lower in inhibition: 3.03% for the first, -1.94% for the second.

Compared with Cc1ccccc1NC(=O)Cn1c(=O)n(CC2CCCO2)c(=O)c2ccccc21 (stereo not drawn), O=C(CCN1C(=O)c2ccccc2C1=O)Nc1cccc(F)c1 is lower in inhibition: 6.2% for the first, -0.612% for the second.

First: COc1ccc(C(=O)N2C[C@@H]3[C@H](c4ccccc42)[C@H](CO)N3Cc2ccc3c(c2)OCO3)cc1
Second: COc1ccc(S(=O)(=O)Nc2cccc3c2O[C@@H](CN(C)C(=O)Nc2ccccc2)[C@@H](C)CN([C@@H](C)CO)C3=O)cc1
The inhibition of the first is higher: -0.922% for the first, -2.16% for the second.

First: CCOC(=O)C1=C(C(=O)OCC)C2N(Cc3ccc(C#N)cc3)c3ccccc3[C@@]23C[C@@H](C(=O)OC)N(S(=O)(=O)c2ccc(F)cc2)C3=N1 (stereo partly drawn)
Second: CC(=O)N1c2ccc(S(=O)(=O)N3CCC(C(=O)NCc4ccc(F)cc4)CC3)cc2CC1C (stereo not drawn)
The inhibition of the first is lower: -0.093% for the first, 22.3% for the second.

Going from CC(C)CN1C(=O)CN(S(C)(=O)=O)CC1(C)C(=O)NCc1ccccc1 (stereo not drawn) to CC1(C(=O)Nc2ccc3c(c2)OCCO3)CN(S(C)(=O)=O)CC(=O)N1Cc1cccc(F)c1 (stereo not drawn), the inhibition rises from -0.689% to 1.36%.

First: COc1ccc2c3c([nH]c2c1)[C@H](CO)N(Cc1ccc(F)cc1)CC31CCN(Cc2ccccn2)CC1
Second: CCOC(=O)c1ccc(NC(=O)c2c(NCc3ccccc3)[nH]c(=O)[nH]c2=O)cc1
The inhibition of the first is lower: -3.59% for the first, 0.97% for the second.

Compared with C[C@H](CO)N1C[C@H](C)[C@H](CN(C)Cc2ccncc2)Oc2ccc(N(C)C)cc2C1=O, C[C@@H]1CN([C@H](C)CO)S(=O)(=O)c2ccc(C#C[C@@H](C)O)cc2O[C@H]1CN(C)C(=O)CC1CC1 is lower in inhibition: 2.63% for the first, 0.478% for the second.

Compared with C#CCNc1ccc(C(=O)OCC)cc1, CCC(=O)N1CCCCN2[C@H](C1)[C@@H](c1ccc(C#CCOC)cc1)[C@@H]2CO is lower in inhibition: -1.16% for the first, -1.73% for the second.

Going from CCOC(CNC(=O)C1CCN(S(=O)(=O)c2ccc3nc4c(c(C(=O)O)c3c2)CC(C)CC4)CC1)OCC (stereo not drawn) to O=C(Nc1ccc2cn[nH]c2c1)c1ccc(S(=O)(=O)N2CCOCC2)cc1, the inhibition falls from 33.4% to 0.612%.

First: N#C[C@H]1[C@@H](c2ccccc2-c2ccccc2F)[C@@H](CO)N1C(=O)C1CCC1
Second: CC(=O)N1[C@@H](CO)[C@@H](c2ccc(C3=CCCC3)cc2)C12CN(C(=O)C1CC1)C2
The inhibition of the first is lower: -2.32% for the first, 0.171% for the second.
